# KCNQ2 enhance: potentiators of rat KCNQ2 potassium channel | actives 0.54% (n = 310,000) | Potassium voltage-gated channel subfamily KQT member 2 (Rattus norvegicus), O88943 | CHO-K1 KCNQ2, FluxOR thallium flux fluorescence; active compounds read high | B-score at 10 µM;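 active means fluorescence ratio B-score at least 3 SD of library B-scores, with initial fluorescence B-score within 3 of them, cut at about 5.3 in these data; same plate scores as AID 2156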;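 further: B-score of peak minus minimum over baseline fluorescence ratio after K+ and Tl+ stimulus; positive B-score means potentiation of KCNQ2 with more thallium influx and brighter signal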
# Target sequence (O88943 whole entry, looked up): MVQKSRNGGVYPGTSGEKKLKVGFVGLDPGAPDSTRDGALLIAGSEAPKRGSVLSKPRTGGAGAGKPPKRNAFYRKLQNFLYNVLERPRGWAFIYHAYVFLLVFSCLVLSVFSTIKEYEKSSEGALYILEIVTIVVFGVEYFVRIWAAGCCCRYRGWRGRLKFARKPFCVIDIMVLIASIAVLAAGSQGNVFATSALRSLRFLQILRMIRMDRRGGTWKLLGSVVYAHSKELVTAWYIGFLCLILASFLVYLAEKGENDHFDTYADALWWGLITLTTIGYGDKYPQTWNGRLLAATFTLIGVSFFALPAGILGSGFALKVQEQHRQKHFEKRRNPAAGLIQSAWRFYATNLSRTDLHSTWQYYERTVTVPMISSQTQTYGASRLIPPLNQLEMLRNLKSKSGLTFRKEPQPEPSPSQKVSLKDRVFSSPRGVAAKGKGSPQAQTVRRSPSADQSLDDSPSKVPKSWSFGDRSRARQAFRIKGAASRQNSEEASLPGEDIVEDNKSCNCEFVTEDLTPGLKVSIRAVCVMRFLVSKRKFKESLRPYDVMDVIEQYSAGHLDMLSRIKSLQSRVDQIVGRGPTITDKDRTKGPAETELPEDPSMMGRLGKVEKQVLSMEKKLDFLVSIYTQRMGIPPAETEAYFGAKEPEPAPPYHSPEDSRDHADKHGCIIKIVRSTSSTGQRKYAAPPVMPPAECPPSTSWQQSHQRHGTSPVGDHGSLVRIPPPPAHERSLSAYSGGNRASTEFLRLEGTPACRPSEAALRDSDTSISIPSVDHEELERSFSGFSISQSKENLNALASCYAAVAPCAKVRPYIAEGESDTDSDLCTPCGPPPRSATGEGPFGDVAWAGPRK
# KCNQ2 inh: rat KCNQ2 potassium channel inhibitors, primary screen, cell-based, CHO-K1, FluxOR thallium flux, B-score; 20 min; active compounds read low; B-score at 10 µM; actives 1.1% (n = 310,000);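 active means fluorescence ratio B-score at most minus 3 library SDs, with starting brightness B-score within 2 library SDs, cut at about -5.5 in these data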
# KCNQ2 block conf: rat KCNQ2 potassium channel inhibitors, confirmation, cell-based, thallium flux. shares compounds with KCNQ2 inh. KCNQ2-expressing cells, inhibition; active compounds read low. activity change, negative = inhibition, % at 10 µM. actives 57% (n = 1,000). AID 493025, 2011;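 further: 0% = vehicle wells and values are ratio percent relative to vehicle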
# KCNQ1 spec: human KCNQ1 channel inhibition, counter-screen for KCNQ2 inhibitor project, cell-based, FluxOR thallium flux; shares compounds with KCNQ2 inh; KCNQ1-expressing cells, FluxOR thallium flux fluorescence; active compounds read low; activity change, negative = inhibition, % at 10 µM; actives 15% (n = 1,000);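 active means activity change at least 3 SD of negative controls below their mean in both duplicate wells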;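 further: CHO cells stably transfected with KCNQ1 and depolarized by potassium stimulus; peak minus minimum fluorescence over baseline after thallium addition; 0% = vehicle negative control and -100% = blank without thallium stimulus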
# CHO parental ctr: thallium flux change in parental CHO cells, counter-screen for KCNQ2 inhibitor project. shares compounds with KCNQ2 inh. active compounds read low. activity change, % at 10 µM. actives 14% (n = 1,000). AID 493029, 2011;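 further: 0% = vehicle negative controls with stimulus buffer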
# KCNQ2 patch conf: rat KCNQ2 channel inhibitors, confirmation, cell-based, automated patch clamp, single concentration; actives 49% (n = 550); calls only at 10 µM; shares compounds with KCNQ2 inh; KCNQ2-expressing cells, automated patch clamp current
# The depositor's hits bear a star; i = inactive; . = no result shown; + = active, no number. A selection: hits, their analogues and other compounds. The true share with any hit is near 1.6%. Unless noted, how the calls were made is not given here.
SMILES,KCNQ2 enhance,KCNQ2 inh,KCNQ2 block conf,KCNQ1 spec,CHO parental ctr,others
Cc1ccc(C(=O)Nc2cccc(NC(=O)c3ccc(C)o3)n2)o1,1.9,i,.,.,.,
CC(=O)N1c2ccc(S(=O)(=O)N3CCC(C(=O)NCc4ccccc4Cl)CC3)cc2CC1C (stereo not given),.,i,.,.,.,
COc1cc(NC(=O)CCc2nnc3ccc(N4CCC5(CC4)OCCO5)nn23)cc(OC)c1,0.54,i,.,.,.,
CC(C)c1ccccc1NC(=S)NC1CCCCC1,.,i,.,.,.,
CC1CCC(C(C)C)C(OC(=O)Cn2nnc3c(cnn3-c3ccccc3)c2=O)C1 (stereo not given),-7.3,-7.3*,-27%*,i,i,
COc1ccc(CC(=O)NCc2nnc(SCCOc3ccccc3)n2C)cc1,.,i,.,.,.,
Cc1ccc(-c2nnc(Oc3ccc(NC(=O)c4ccccc4)cc3)c3ccccc23)cc1,.,i,.,.,.,
Cc1ccc(-c2cc(C(=O)NCc3cnn(C)c3C)c3cc(Br)ccc3n2)cc1,-9.2,-9.2*,-34%*,i,i,KCNQ2 patch conf=+
COc1ccc(C2=NS(=O)(=O)N(C)C(C(=O)NCc3ccc4c(c3)OCO4)=C2)cc1OC,2.4,i,.,.,.,
CCc1cc2cc(C(=O)N3CCN(c4ccccc4)CC3)sc2s1,.,i,.,.,.,
CN(Cc1ccccc1)C(=O)c1ccco1,0.04,i,.,.,.,
Cn1c(=NC(=O)CCS(=O)(=O)c2ccccc2)sc2cc(F)ccc21,.,i,.,.,.,
N#CC(C#N)=C1C=CC=CN1/C(=C\c1ccccc1)C(=O)c1cccs1,-10,-10*,i,i,i,
CC(C)Oc1ccc(C(=O)NCCCNC(=O)c2ccccn2)cc1,0.69,i,.,.,.,
Cc1ccc2oc(C(=O)N(C)Cc3ccon3)c(C)c2c1,1.3,i,.,.,.,
CCOC(=O)c1c(N)sc2c(OCC)c(Br)ccc12,2.1,i,.,.,.,
Cc1ccc(SCc2cn3c(C)csc3n2)cc1,-8.1,-8.1*,i,i,i,
O=C(Nc1ccc(S(=O)(=O)N2CCOCC2)cc1)c1ccccc1F,.,i,.,.,.,
NCCOc1ccc(C23CC4CC(CC(C4)C2)C3)cc1,.,i,.,.,.,
C=CCn1c(=O)c(C(=O)NCc2ccccc2Cl)c(O)c2ccccc21,-7.1,-7.1*,i,i,i,
O=C(NCCc1ccccc1)c1oc2ccccc2c1COc1ccccc1,-9,-9*,-24%*,i,i,KCNQ2 patch conf=i
O=c1[nH]nc(SCc2nnc(-c3cccc(Cl)c3)o2)n1C1CCCCC1,0.37,i,.,.,.,
C(=N\Nc1nc(N2CCCCC2)nc(N2CCCCC2)n1)/c1c[nH]c2ccccc12,-9.3,-9.3*,-36%*,i,i,KCNQ2 patch conf=+
COc1ccc(-c2nc3ccc(C)cn3c2NCc2ccc3c(c2)OCO3)cc1,0.61,i,.,.,.,
CCN(CC(=O)NCc1ccc(Cl)cc1)C(=O)CSc1cc(C)ccc1C,-8.2,-8.2*,-22%*,i,i,KCNQ2 patch conf=+
SMILES,KCNQ2 enhance,KCNQ2 inh,KCNQ2 block conf,KCNQ1 spec,CHO parental ctr,others
Cc1cc(/C=C2\SC(=S)NC2=O)cc(C)c1O,0.89,i,.,.,.,
Cc1cc2oc(C(=O)N(Cc3ccc(N(C)C)cc3)CC3CCCO3)c(C)c2cc1C (stereo not given),-8.6,-8.6*,-37%*,-36%*,-34%*,KCNQ2 patch conf=+
Cc1ccccc1CC1(CO)CCCN(C(=O)CCC(=O)c2ccccc2)C1 (stereo not given),-8.6,-8.6*,-30%*,i,i,KCNQ2 patch conf=+
CN1/C(=C\C(=S)NC(=O)c2cccc(Br)c2)C(C)(C)c2ccccc21,-7.8,-7.8*,-22%*,i,i,KCNQ2 patch conf=+
Cc1onc(-c2ccccc2)c1C(=O)OCC(=O)Nc1ccc2c(c1)OCO2,.,i,.,.,.,
O=C(/C=C/c1ccc(F)cc1)NC(Cc1c[nH]c2ccccc12)C(=O)O (stereo not given),.,i,.,.,.,
COc1ccc(-c2cc(C(=O)Nc3ccccc3O)c3ccccc3n2)cc1OC,-6.9,-6.9*,i,i,i,
Cc1ccc(-c2nnc(N3CCN(C(=O)c4cccs4)CC3)c3ccccc23)cc1,.,i,.,.,.,
O=C(CN1N=C(c2ccccc2)CCC1=O)NCCCN1CCc2ccccc2C1,0.95,i,.,.,.,
COC(=O)c1ccc2c(=O)n(CCN3CCOCC3)c(SCC(=O)Nc3ccc(C)cc3)nc2c1,0.37,i,.,.,.,
O=C(Cc1ccc([N+](=O)[O-])cc1)OCc1c(F)cccc1Cl,0.22,i,.,.,.,
CCOc1cc(CNc2ccc(Br)cc2)cc(Br)c1OCC(=O)NC(C)(C)C,-6.8,-6.8*,-24%*,i,i,KCNQ2 patch conf=i
CC1CCCCN1S(=O)(=O)Cc1ccccc1Cl (stereo not given),.,i,.,.,.,
COc1ccc(OC)c(S(=O)(=O)Nc2cc(C)on2)c1,0.01,i,.,.,.,
Cc1cc(C)c(S(=O)(=O)N(C)CC(=O)N2CCCCC2)c(C)c1,.,i,.,.,.,
O=C(C(=O)N1CCN(c2ccc(F)cc2)CC1)c1cn(CC(=O)N2CCOCC2)c2ccccc12,.,i,.,.,.,
CCS(=O)(=O)c1ccc(C(=O)Nc2ccccc2OC)c(Cl)c1Cl,2.9,i,.,.,.,
O=S(=O)(c1ccc(Cl)s1)N1CCC(Cc2ccccc2)CC1,-7.4,-7.4*,i,i,i,
CC1=NN(C(=O)c2ccccc2Cl)C(O)(c2cccnc2)C1 (stereo not given),3.7,i,.,.,.,
CCN1CCN(C(=O)c2ccc(N3CC4CC(C3)c3cccc(=O)n3C4)c(NC(=O)c3cc(OC)cc(OC)c3)c2)CC1 (stereo not given),1.8,i,.,.,.,
CC(=O)n1c(-c2ccccc2)c(CO)c2ccccc21,0.08,i,.,.,.,
CC(C)C(=O)Nc1cccc(C(=O)Nc2nnc(C(C)C)s2)c1,0.06,i,.,.,.,
Cc1ccc(NC2=C(C(=O)c3ccccc3)N(C)S(=O)(=O)c3ccccc32)cc1,-12,-12*,-28%*,i,i,KCNQ2 patch conf=i
CC(C)(C)n1nnnc1C(c1ccc(F)cc1)N(Cc1ccc(F)cc1)Cc1ccco1 (stereo not given),-11,-11*,-30%*,i,i,KCNQ2 patch conf=i
Cn1c(-c2ccccc2)cnc1NCc1ccccc1,.,i,.,.,.,
SMILES,KCNQ2 enhance,KCNQ2 inh,KCNQ2 block conf,KCNQ1 spec,CHO parental ctr,others
CCOc1cc2c3c(c1)C(C)=CC(C)(C)N3C(=O)C2=O,1.9,i,.,.,.,
CCN(CCn1cccn1)Cc1ccccc1OCC(O)CN1CCc2ccccc2C1 (stereo not given),.,i,.,.,.,
Cc1ccc(-c2cc(C(=O)N3CCOCC3)c3ccccc3n2)cc1,.,i,.,.,.,
O=C(N/N=C/c1ccccn1)c1cc(C2CC2)nc2ccccc12,.,i,.,.,.,
COc1ccc(NC(=O)c2ccc3nc(-c4ccccc4)c(-c4ccccc4)nc3c2)c(OC)c1,.,i,.,.,.,
COc1ccccc1-c1nnc(Nc2nc3c(OC)cccc3s2)o1,.,i,.,.,.,

# High-throughput results (PubChem)
